# Experimental data from the supplement of paper PMC10121225.
# Structures can show the parent of a compound that is named as a salt.
# System: hN + hpA co-culture (H1 iNGN2 human neurons + human primary astrocytes)
# Experiment: presynaptic density (SYNAPSIN1 puncta per MAP2 neurite area), Z-score vs DMSO controls; higher = more presynaptic puncta (synapse-promoting)
# Conditions: 3 µM; 72 h
# 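Also: immunostained co-cultures imaged by high-content microscopy, Z-score per plate against mean and SD of 0.1% DMSO wells, compounds added on differentiation day 18, analysed day 21.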
row,Compound,presynaptic density (Z-score)
1,O=C(N/N=C/c1ccc(O)c(O)c1)c1cc2ccccc2cc1O,-0.146
2,CNC(=O)c1ccccc1Nc1nc(Nc2ccc(N3CCOCC3)cc2OC)ncc1Cl,0.092
3,CC(C)[C@H](O)C(=O)N[C@@H](C)C(=O)N[C@@H]1C(=O)N(C)CCc2ccccc21,-0.185
4,C#CCC(Cc1cnc2nc(N)nc(N)c2n1)c1ccc(C(=O)N[C@@H](CCC(=O)O)C(=O)O)cc1 (stereo partly drawn) [Pralatrexate],0.0678
5,CCCSc1nc(N[C@@H]2C[C@H]2c2ccc(F)c(F)c2)c2nnn([C@@H]3C[C@H](OCCO)[C@@H](O)[C@H]3O)c2n1 [Ticagrelor],-0.848
6,CC(C)(Cc1ccc2ccccc2c1)NC[C@@H](O)COc1cccc(Cl)c1C#N,-2.26
7,COc1ccc(-c2nc3cc(C4=NNC(=O)CC4C)ccc3[nH]2)cc1 (stereo not drawn) [Pimobendan],-0.704
8,CN[C@@H](C)C(=O)N[C@H](C(=O)N1CCC[C@H]1C(=O)Nc1snnc1-c1ccccc1)C1CCCCC1,-0.107
9,CC(C)(C)NC(=O)[C@H]1CC[C@H]2[C@@H]3CC[C@H]4NC(=O)C=C[C@]4(C)[C@H]3CC[C@]12C [Finasteride],-0.206
10,CCc1cc(Nc2nccc(-c3c(-c4ccc(OC)c(C(=O)Nc5c(F)cccc5F)c4)nc4ccccn34)n2)c(OC)cc1N1CCC(N2CCN(S(C)(=O)=O)CC2)CC1,0.31
11,O=c1oc2cc(O)ccc2s1,-0.113
12,COc1ccc(-n2nc(C(N)=O)c3c2C(=O)N(c2ccc(N4CCCCC4=O)cc2)CC3)cc1 [Apixaban],0.0881
13,CC(NC(=O)C(O)c1cc(F)cc(F)c1)C(=O)NC1C(=O)N(C)c2ccccc2-c2ccccc21 (stereo not drawn),0.0312
14,CN1CC(=O)N2[C@H](c3ccc4c(c3)OCO4)c3[nH]c4ccccc4c3C[C@@H]2C1=O [Tadalafil],-0.533
15,O=C(O)Cn1nnc(-c2cc(N3CCC(Oc4cc(F)ccc4Br)CC3)no2)n1,-0.606
16,CCN[C@H]1CN(CCCOC)S(=O)(=O)c2sc(S(N)(=O)=O)cc21 [Brinzolamide],-0.474
17,CC(C)CCN1c2nc(Nc3cc(F)c(O)c(F)c3)ncc2N(C)C(=O)C1C (stereo not drawn),2.11
18,Cc1cccc(-c2nn3c(c2-c2ccnc4ccc(C(N)=O)cc24)CCC3)n1,0.336
19,Cc1cnc(NC(=O)Nc2cc(Br)c(C)cc2OC[C@@H]2CNCCO2)cn1,-0.602

row,Compound,presynaptic density (Z-score)
1,Cc1cc(Nc2ncc(Cl)c(Nc3ccccc3S(=O)(=O)C(C)C)n2)c(OC(C)C)cc1C1CCNCC1,0.147
2,C[C@]12CC[C@@H]3c4ccc(O)cc4C[C@@H](CCCCCCCCC[S+]([O-])CCCC(F)(F)C(F)(F)F)[C@H]3[C@@H]1CC[C@@H]2O (stereo partly drawn) [Fulvestrant],-0.41
3,O=C(Nc1ccccc1)c1cc([N+](=O)[O-])ccc1Cl,-0.00538
4,CCCCCCCCCCCC1=C(O)C(=O)C=C(O)C1=O,-0.826
5,CC(C)OC(=O)OCOP(=O)(CO[C@H](C)Cn1cnc2c(N)ncnc21)OCOC(=O)OC(C)C [Tenofovir Disoproxil Fumarate],0.611
6,C=CCNC1=C2C[C@@H](C)C[C@H](OC)[C@H](O)[C@@H](C)/C=C(\C)[C@H](OC(N)=O)[C@@H](OC)/C=C\C=C(/C)C(=O)NC(=CC1=O)C2=O [17-AAG (Tanespimycin)],0.868
7,CCCS(=O)(=O)Nc1ccc(F)c(C(=O)c2c[nH]c3ncc(-c4ccc(Cl)cc4)cc23)c1F,-0.231
8,O=C(Nc1ccc(S(=O)(=O)Nc2ccccc2Cl)c(Cl)c1)c1ccccn1,-0.71
9,OC(CNCC(O)C1CCc2cc(F)ccc2O1)C1CCc2cc(F)ccc2O1 (stereo not drawn) [Nebivolol],-0.196
10,CCOc1nc2cccc(C(=O)O)c2n1Cc1ccc(-c2ccccc2-c2nnn[nH]2)cc1 [Candesartan],0.323
11,C=CCn1c(=O)c2cnc(Nc3ccc(N4CCN(C)CC4)cc3)nc2n1-c1cccc(C(C)(C)O)n1,1.16
12,COc1cc(N2CCC(N)CC2)ccc1Nc1ncc(Cl)c(-c2c[nH]c3ccccc23)n1,-0.26
13,O=C(Nc1cccc(Cl)c1)c1ccccn1,0.851
14,O=C(Nc1cc(C(F)(F)F)cc(C(F)(F)F)c1)c1cc(Cl)ccc1O,-3.05
15,Cc1nc2c(-c3cnc(N)nc3)nc(N3CCOCC3)nc2n1C(C)C,1.07
16,Cc1nn(-c2ccccc2)c(C)c1C=NN1CCN(Cc2ccccc2)CC1,-0.2
17,CN(C)C(=O)[C@H](O)[C@H](Cc1ccccc1)NC(=O)c1cc2cc(Cl)ccc2[nH]1,-0.264
18,"O=[N+]([O-])c1ccc2c(c1)S(=O)(=O)C=C2 [6-Nitrobenzo[b]thiophene 1,1-dioxide]",0.915
19,COc1cc(Br)c(Nc2nc(-c3c(C)nc4ncccn34)cs2)c(Br)c1,-2
